According to the supplement of paper PMC9262897, “Low-cost anti-mycobacterial drug discovery using engineered E. coli” (Nature Communications, 2022):
Structures can show the parent of a compound that is named as a salt. ± gives the standard deviation of the averaged measurements.

Columns and labels:
Assay in all cases: growth (OD600 after 10 h); higher = more growth (less inhibition)
[1] = test system: E. coli TESEC Alr+ wild-type control; details: compound 0.1 mM; raw OD600 reference: median of DMSO wells 0.241, cell-free background 0.041
Procedure: (§1)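 TESEC Mtb Alr E. coli, or the Alr+ wild-type control, in 384-well plates with Prestwick library compounds at 0.1 mM and 1% DMSO, across arabinose induction levels of 1E3 to 1E7 nM. Growth is read as OD600 after 10 h at 37 °C in triplicate biological replicates.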

[2] = test system: E. coli TESEC Mtb Alr; details: compound 0.1 mM
Procedure: as §1

[3] = test system: E. coli TESEC Mtb Asd; details: compound 0.1 mM
Procedure: (§2)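 TESEC E. coli strains in which the native enzyme is deleted and replaced by arabinose-inducible Mtb Asd, DapB, CysH or TrpD, each grown in its selective medium. Strains were screened against the Prestwick library at 0.1 mM and 1% DMSO in 384-well format at low and high arabinose induction. Growth is read as OD600 after 10 h in triplicate.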

[4] = test system: E. coli TESEC Mtb DapB; details: compound 0.1 mM
Procedure: as §2

[5] = test system: E. coli TESEC Alr+ wild-type control; details: compound 0.1 mM; raw OD600 reference: median of DMSO wells 0.49, cell-free background 0.052
Procedure: (§3)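 TESEC Mtb Alr E. coli (ΔaraC ΔtolC ΔentC Δalr ΔdadX, arabinose-inducible Mtb Alr) or the Alr+ wild-type control strain, grown in defined M9-fructose medium without D-alanine in 96-well plates with Prestwick library compounds at 0.1 mM and 1% DMSO. Low Alr induction is 0.1 µM arabinose and high induction is 10 mM arabinose.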

[6] = test system: E. coli TESEC Mtb Alr; details: compound 0.1 mM; remark: listed apart in the source
Procedure: as §3

[7] = arabinose 1000 nM, raw OD600 reference: median of DMSO wells 0.294, cell-free background 0.041
[8] = arabinose 10000 nM, raw OD600 reference: median of DMSO wells 0.264, cell-free background 0.041
[9] = arabinose 100000 nM, raw OD600 reference: median of DMSO wells 0.201, cell-free background 0.041
[10] = arabinose 1000000 nM, raw OD600 reference: median of DMSO wells 0.193, cell-free background 0.041
[11] = arabinose 10000000 nM, raw OD600 reference: median of DMSO wells 0.146, cell-free background 0.041
[12] = arabinose induction (level): High, raw OD600 reference: median of DMSO wells 0.331, cell-free background 0.041
[13] = arabinose induction (level): Low, raw OD600 reference: median of DMSO wells 0.417, cell-free background 0.041
[14] = arabinose induction (level): High, raw OD600 reference: median of DMSO wells […], cell-free background 0.041
[15] = arabinose induction (level): Low, raw OD600 reference: median of DMSO wells 0.227, cell-free background 0.041
[16] = arabinose 100 nM, raw OD600 reference: median of DMSO wells 0.413, cell-free background 0.052
[17] = arabinose 10000000 nM, raw OD600 reference: median of DMSO wells […], cell-free background 0.052

| Structure (SMILES) | growth [1] | growth [2, 7] | growth [2, 8] | growth [2, 9] | growth [2, 10] | growth [2, 11] | growth [3, 12] | growth [3, 13] | growth [4, 14] | growth [4, 15] | growth [5] | growth [6, 16] | growth [6, 17] |
| --- | --- | --- | --- | --- | --- | --- | --- | --- | --- | --- | --- | --- | --- |
| O=C(NCC1CCCCN1)c1cc(OCC(F)(F)F)ccc1OCC(F)(F)F (centres undefined) [Flecainide acetate] | 0.2202 ± 0.00045 | 0.2999 ± 0.00055 | 0.276 ± 0.0049 | 0.188 ± 0.0093 | 0.168 ± 0.0038 | 0.143 ± 0.0024 | 0.263 ± 0.026 | 0.42 ± 0.091 | 0.178 ± 0.016 | 0.213 ± 0.019 | 0.495 ± 0.081 | 0.412 ± 0.011 | 0.356 ± 0.018 |
| CN(CCOc1ccc(CC2SC(=O)NC2=O)cc1)c1ccccn1 (centres undefined) [Rosiglitazone Hydrochloride] | 0.142 ± 0.0027 | 0.177 ± 0.0057 | 0.168 ± 0.011 | 0.177 ± 0.0028 | 0.0847 ± 0.0029 | 0.112 ± 0.0041 | 0.184 ± 0.026 | 0.19 ± 0.023 | 0.177 ± 0.015 | 0.215 ± 0.028 | 0.327 ± 0.0092 | 0.266 ± 0.021 | 0.1 ± 0.016 |
| O=C1OC(CN2CCOCC2)CN1/N=C/c1ccc([N+](=O)[O-])o1 (centres undefined) [Furaltadone hydrochloride] | 0.04157 ± 0.00012 | 0.0421 ± 0.002 | 0.0409 ± 0.0001 | 0.04173 ± 5.8e-05 | 0.0404 ± 0.00046 | 0.0427 ± 0.0014 | 0.0534 ± 0.0031 | 0.0559 ± 0.0011 | 0.0577 ± 0.0081 | 0.0529 ± 0.00068 | 0.05647 ± 0.00045 | 0.0601 ± 0.0022 | 0.0562 ± 0.0033 |
| O=c1[nH]c(=O)n(C2CCCO2)cc1F (centres undefined) [Tegafur] | 0.2441 ± 0.0016 | 0.284 ± 0.0093 | 0.2613 ± 0.001 | 0.208 ± 0.0031 | 0.224 ± 0.013 | 0.135 ± 0.0053 | 0.366 ± 0.03 | 0.359 ± 0.091 | 0.2018 ± 0.0016 | 0.23 ± 0.032 | 0.586 ± 0.12 | 0.407 ± 0.011 | 0.346 ± 0.011 |
| O=C(C1CCCCC1)N1CC(=O)N2CCc3ccccc3C2C1 (centres undefined) [Praziquantel] | 0.207 ± 0.0042 | 0.251 ± 0.0052 | 0.237 ± 0.015 | 0.214 ± 0.021 | 0.167 ± 0.01 | 0.141 ± 0.0052 | 0.391 ± 0.074 | 0.278 ± 0.026 | 0.174 ± 0.0068 | 0.21 ± 0.027 | 0.447 ± 0.019 | 0.382 ± 0.0029 | 0.37 ± 0.025 |
| Oc1ccc(OCc2ccccc2)cc1 [Monobenzone] | 0.176 ± 0.0053 | 0.213 ± 0.017 | 0.249 ± 0.011 | 0.169 ± 0.004 | 0.134 ± 0.0036 | 0.161 ± 0.0038 | 0.314 ± 0.099 | 0.325 ± 0.025 | 0.2 ± 0.0057 | 0.21 ± 0.017 | 0.477 ± 0.012 | 0.395 ± 0.019 | 0.304 ± 0.018 |
| O=C(O)COCCN1CCN(C(c2ccccc2)c2ccc(Cl)cc2)CC1 (centres undefined) [Cetirizine dihydrochloride] | 0.21 ± 0.0098 | 0.275 ± 0.0074 | 0.25 ± 0.006 | 0.218 ± 0.017 | 0.183 ± 0.0077 | 0.14 ± 0.0034 | 0.223 ± 0.017 | 0.273 ± 0.045 | 0.168 ± 0.013 | 0.199 ± 0.019 | 0.655 ± 0.047 | 0.41 ± 0.014 | 0.349 ± 0.022 |
| CC1(C)[C@@H](OC(=O)CCC(=O)O)CC[C@]2(C)[C@H]3C(=O)C=C4[C@@H]5C[C@@](C)(C(=O)O)CC[C@]5(C)CC[C@@]4(C)[C@]3(C)CC[C@@H]12 [Carbenoxolone disodium salt] | 0.248 ± 0.007 | 0.275 ± 0.004 | 0.2609 ± 0.0019 | 0.319 ± 0.0044 | 0.213 ± 0.0028 | 0.201 ± 0.0016 | 0.325 ± 0.15 | 0.251 ± 0.006 | 0.196 ± 0.018 | 0.225 ± 0.012 | 0.426 ± 0.03 | 0.405 ± 0.019 | 0.37 ± 0.0045 |
| NC12CC3CC(CC(C3)C1)C2 [Adamantamine fumarate] | 0.253 ± 0.0038 | 0.299 ± 0.0054 | 0.271 ± 0.005 | 0.248 ± 0.034 | 0.209 ± 0.014 | 0.145 ± 0.0061 | 0.353 ± 0.052 | 0.457 ± 0.0081 | 0.2 ± 0.0046 | 0.214 ± 0.0073 | 0.469 ± 0.056 | 0.407 ± 0.0076 | 0.368 ± 0.026 |
| Nc1nc(=O)[nH]cc1F [Flucytosine] | 0.245 ± 0.0069 | 0.309 ± 0.022 | 0.243 ± 0.0058 | 0.187 ± 0.011 | 0.175 ± 0.008 | 0.14 ± 0.0027 | 0.456 ± 0.025 | 0.492 ± 0.026 | 0.21 ± 0.018 | 0.222 ± 0.016 | 0.57 ± 0.021 | 0.411 ± 0.015 | 0.333 ± 0.02 |
| CC(=O)OCC(=O)[C@@]1(O)[C@H](C)C[C@H]2[C@@H]3CCC4=CC(=O)C=C[C@]4(C)[C@@]3(F)[C@@H](O)C[C@@]21C [Dexamethasone acetate] | 0.167 ± 0.006 | 0.239 ± 0.041 | 0.226 ± 0.007 | 0.192 ± 0.017 | 0.119 ± 0.0023 | 0.1362 ± 0.00044 | 0.226 ± 0.034 | 0.356 ± 0.056 | 0.171 ± 0.017 | 0.233 ± 0.03 | 0.477 ± 0.033 | 0.396 ± 0.011 | 0.234 ± 0.018 |
| CC(=O)N(CC(O)CO)c1c(I)c(C(=O)NCC(O)CO)c(I)c(C(=O)NCC(O)CO)c1I (centres undefined) [Iohexol] | 0.242 ± 0.011 | 0.285 ± 0.0098 | 0.276 ± 0.0072 | 0.221 ± 0.043 | 0.195 ± 0.004 | 0.1422 ± 0.0012 | 0.35 ± 0.046 | 0.414 ± 0.056 | 0.195 ± 0.014 | 0.201 ± 0.02 | 0.512 ± 0.11 | 0.418 ± 0.01 | 0.343 ± 0.022 |
| COC(=O)N/N=C/c1c[n+]([O-])c2ccccc2[n+]1[O-] [Carbadox] | 0.197 ± 0.014 | 0.23 ± 0.011 | 0.1488 ± 0.00015 | 0.116 ± 0.003 | 0.117 ± 0.0034 | 0.142 ± 0.0022 | 0.163 ± 0.015 | 0.192 ± 0.054 | 0.163 ± 0.017 | 0.168 ± 0.0094 | 0.143 ± 0.0067 | 0.157 ± 0.013 | 0.082 ± 0.0067 |
